Inconclusive results are not listed. Activity calls are given as the source filed them. The call rests on the fitted dose curve; in most records, active means well fitted curve in the direction sought with a large enough effect; inconclusive means small, poorly fitted or top-dose-only effect, or another doubt; inactive means no such curve, though single readings can be large; an effect the other way counts as inactive or inconclusive.
Key:
[1] = qHTS assay for measurement of the activity of small molecule inhibitors on Zika virus induced Caspase-3 activity in human iPSC derived neural progenitor cells (hNPCs) (AID 1224857); further: % of control where 0% means no effect; nearly all actives have a fitted effect of over 65% in size
Outline: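 Percent inhibition of virus-induced caspase-3/7 luminescence (Caspase-Glo), scaled between uninfected cells and Zika-infected cells. hNPCs received compound 1 hr before ZIKV at 2 FFU/cell, with 6 hours infection at 37 C.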

[2] = qHTS assay for measurement of the activity of small molecule inhibitors on Zika virus induced Caspase-3 activity in human astrocytoma cells (AID 1224859);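 further: plate controls were ZIKV-infected untreated cells for no effect and uninfected cells for full effect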
Outline: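 Luminescent caspase-3/7 read-out (30 min reagent, room temperature) in human SNB-19 cells infected 6 h with ZIKV (2 FFU/cell) after 1 h compound pre-incubation; Data were normalised to uninfected and infected wells.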

[3] = qHTS assay to identify small molecule inhibitors of chordoma cells - UCH-1 (AID 1259355); further: on the % scale 0 is the no-effect control and ±100 the full control effect; nearly all actives have a fitted effect of over 55% in size
Outline: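 A 48hr growth-inhibition format: each drug tested at 15 concentrations together with added auranofin, camptothecin, doxorubicin, rubitecan and topotecan, with cell viability quantified as CellTiter-Glo luminescence.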

[4] = qHTS assay to identify small molecule inhibitors of chordoma cells - UCH-2 (AID 1259356); further: series mostly up to about 46 µM; on the % scale 0 is the no-effect control and ±100 the full control effect
[5] = P-glycoprotein substrates identified in KB-3-1 adenocarcinoma cell line, qHTS therapeutic library screen (AID 1346986); conditions: outcome: dose series up to 44.5 µM; further: nearly all actives have a fitted effect of over 60% in size
Outline: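 Using luminescence to quantify ATP, parental and P-gp-overexpressing KB cells were compared after 72 h compound titration. KB-8-5-11 was also run with the P-gp inhibitor tariquidar.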

[6] = P-glycoprotein substrates identified in KB-8-5-11 adenocarcinoma cell line, qHTS therapeutic library screen (AID 1346987); conditions: outcome: dose series up to 44.5 µM; further: series mostly up to about 44 µM; on the % scale 0 is the no-effect control and ±100 the full control effect; nearly all actives have a fitted effect of over 65% in size
Outline: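 Human cervical adenocarcinoma KB-8-5-11 cells, selected in colchicine to over-express P-gp and assayed without it, were exposed for 72 h to titrated compounds. An ATP-based luminescent viability signal gave AC50.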

Measured: activity change, negative = inhibition

CC(CSC(=O)c1ccccc1)C(=O)N1C[C@@H](Sc2ccccc2)C[C@H]1C(=O)O (some centres undefined)
inactive: [1] | [2] | [3]

CC1(c2ccccc2)OC(C(=O)O)=CC1=O (centres undefined)
inactive: [1] | [2] | [3] | [4]

CC(C)C[C@@H](N)C(=O)O
inactive: [5]

O=C(O)CCCc1ccccc1
inactive: [5]

NS(=O)(=O)c1cc(C2(O)NC(=O)c3ccccc32)ccc1Cl (centres undefined)
inactive: [1] | [2] | [3] | [4] | [6]

CCN(CC)C(=O)c1cccc(C)c1
inactive: [1] | [2] | [3] | [4] | [6]

CC[N+](CC)(CC(=O)Nc1c(C)cccc1C)Cc1ccccc1
inactive: [1] | [2] | [3] | [4] | [6]

CCN(CC)CCOC(=O)C(c1ccccc1)c1ccccc1
inactive: [1] | [2] | [3] | [4] | [6]

CC(C)(C)C(=O)OCOC(=O)[C@@H]1N2C(=O)[C@@H](NC(=O)[C@H](N)c3ccccc3)[C@H]2SC1(C)C
inactive: [1] | [2] | [3] | [4] | [6]

CC(=O)N[C@H]1[C@H]([C@H](O)[C@H](O)CO)OC(C(=O)O)=C[C@@H]1N=C(N)N
inactive: [1] | [2] | [3] | [4] | [6]

Cc1cc(C)nc(NS(=O)(=O)c2ccc(N)cc2)n1
inactive: [1] | [2] | [3] | [4] | [6]

CC(=O)Nc1ccccc1
inactive: [1] | [2] | [3] | [4] | [6]

COc1ccc(O)cc1
inactive: [1] | [2] | [3] | [4] | [6]

C=CCSCC1Nc2cc(Cl)c(S(N)(=O)=O)cc2S(=O)(=O)N1 (centres undefined)
inactive: [1] | [2] | [3] | [4] | [6]

CC(=O)N1C[C@H](O)C[C@H]1C(=O)O
inactive: [1] | [2] | [3] | [4] | [6]

CC(=O)Nc1cccc(O)c1
inactive: [1] | [2] | [3] | [4] | [6]

NS(=O)(=O)c1ccc(C(=O)O)cc1
inactive: [1] | [2] | [3] | [4] | [6]

O=C(/C=C/c1ccccc1)OCc1ccccc1
inactive: [1] | [2] | [3] | [4] | [6]

CCCCCCCCCCCCCCCCCCO
inactive: [1] | [2] | [3] | [4] | [6]

COc1ccccc1Oc1c(NS(=O)(=O)c2ccc(C(C)(C)C)cc2)nc(-c2ncccn2)nc1OCCO
inactive: [1] | [2] | [3] | [4] | [6]

NS(=O)(=O)c1ccc(NC(=O)CCC(=O)O)cc1
inactive: [1] | [2] | [3] | [4] | [6]

CN[C@@H]1[C@H](O)[C@H](NC)[C@H]2O[C@@]3(O)C(=O)C[C@@H](C)O[C@H]3O[C@@H]2[C@H]1O
inactive: [1] | [2] | [3] | [4] | [6]

NS(=O)(=O)c1cc2c(cc1C(F)(F)F)NCNS2(=O)=O
inactive: [1] | [2] | [3] | [4] | [6]

COc1cc(C(=O)NCCCCCC(=O)O)cc(OC)c1OC
inactive: [1] | [2] | [3] | [4] | [6]

CCCCCCCC(=O)OCC(O)CO (centres undefined)
inactive: [1] | [2] | [3] | [4] | [6]

N[C@@H](Cc1ccc(O)cc1)C(=O)O
inactive: [1] 4.45% [at 9.06 µM] | [2] -11% [at 9.06 µM] | [3] | [4] | [6]

CC(=O)N(CC(O)CO)c1c(I)c(C(=O)NCC(O)CO)c(I)c(C(=O)NCC(O)CO)c1I (centres undefined)
inactive: [1] | [2] | [3] | [4] | [6]

CCCC(O)C(CC)CO (centres undefined)
inactive: [1] | [2] | [3] | [4] | [6]

COC(=O)c1ccc(O)cc1
inactive: [1] | [2] | [3] | [4] | [6]

O=C(c1ccccc1)C(O)c1ccccc1 (centres undefined)
inactive: [1] | [2] | [3] | [4] | [6]

O=C(O)/C=C/c1ccc(Cn2ccnc2)cc1
inactive: [1] | [2] | [3] | [4] | [6]

O=C(O)Cc1ccc(CCNS(=O)(=O)c2ccc(Cl)cc2)cc1
inactive: [1] | [2] | [3] | [4] | [6]

CC(=O)NCc1c(I)c(NC(C)=O)c(I)c(C(=O)O)c1I
inactive: [1] | [2] | [3] | [4] | [6]

Cc1cc(OI)c(C(C)C)cc1-c1cc(C(C)C)c(OI)cc1C
inactive: [1] | [2] | [3] | [4] | [6]

Reference: PubChem BioAssay (NCATS)
